From paper PMC10338684

target: Helicase protein MOM1 (UniProt Q9M658); experiment: mass-spectrometry hit list; affinity purification or IP with mass spectrometry
UniProt Q9M658, sequence (Q9M658 whole entry): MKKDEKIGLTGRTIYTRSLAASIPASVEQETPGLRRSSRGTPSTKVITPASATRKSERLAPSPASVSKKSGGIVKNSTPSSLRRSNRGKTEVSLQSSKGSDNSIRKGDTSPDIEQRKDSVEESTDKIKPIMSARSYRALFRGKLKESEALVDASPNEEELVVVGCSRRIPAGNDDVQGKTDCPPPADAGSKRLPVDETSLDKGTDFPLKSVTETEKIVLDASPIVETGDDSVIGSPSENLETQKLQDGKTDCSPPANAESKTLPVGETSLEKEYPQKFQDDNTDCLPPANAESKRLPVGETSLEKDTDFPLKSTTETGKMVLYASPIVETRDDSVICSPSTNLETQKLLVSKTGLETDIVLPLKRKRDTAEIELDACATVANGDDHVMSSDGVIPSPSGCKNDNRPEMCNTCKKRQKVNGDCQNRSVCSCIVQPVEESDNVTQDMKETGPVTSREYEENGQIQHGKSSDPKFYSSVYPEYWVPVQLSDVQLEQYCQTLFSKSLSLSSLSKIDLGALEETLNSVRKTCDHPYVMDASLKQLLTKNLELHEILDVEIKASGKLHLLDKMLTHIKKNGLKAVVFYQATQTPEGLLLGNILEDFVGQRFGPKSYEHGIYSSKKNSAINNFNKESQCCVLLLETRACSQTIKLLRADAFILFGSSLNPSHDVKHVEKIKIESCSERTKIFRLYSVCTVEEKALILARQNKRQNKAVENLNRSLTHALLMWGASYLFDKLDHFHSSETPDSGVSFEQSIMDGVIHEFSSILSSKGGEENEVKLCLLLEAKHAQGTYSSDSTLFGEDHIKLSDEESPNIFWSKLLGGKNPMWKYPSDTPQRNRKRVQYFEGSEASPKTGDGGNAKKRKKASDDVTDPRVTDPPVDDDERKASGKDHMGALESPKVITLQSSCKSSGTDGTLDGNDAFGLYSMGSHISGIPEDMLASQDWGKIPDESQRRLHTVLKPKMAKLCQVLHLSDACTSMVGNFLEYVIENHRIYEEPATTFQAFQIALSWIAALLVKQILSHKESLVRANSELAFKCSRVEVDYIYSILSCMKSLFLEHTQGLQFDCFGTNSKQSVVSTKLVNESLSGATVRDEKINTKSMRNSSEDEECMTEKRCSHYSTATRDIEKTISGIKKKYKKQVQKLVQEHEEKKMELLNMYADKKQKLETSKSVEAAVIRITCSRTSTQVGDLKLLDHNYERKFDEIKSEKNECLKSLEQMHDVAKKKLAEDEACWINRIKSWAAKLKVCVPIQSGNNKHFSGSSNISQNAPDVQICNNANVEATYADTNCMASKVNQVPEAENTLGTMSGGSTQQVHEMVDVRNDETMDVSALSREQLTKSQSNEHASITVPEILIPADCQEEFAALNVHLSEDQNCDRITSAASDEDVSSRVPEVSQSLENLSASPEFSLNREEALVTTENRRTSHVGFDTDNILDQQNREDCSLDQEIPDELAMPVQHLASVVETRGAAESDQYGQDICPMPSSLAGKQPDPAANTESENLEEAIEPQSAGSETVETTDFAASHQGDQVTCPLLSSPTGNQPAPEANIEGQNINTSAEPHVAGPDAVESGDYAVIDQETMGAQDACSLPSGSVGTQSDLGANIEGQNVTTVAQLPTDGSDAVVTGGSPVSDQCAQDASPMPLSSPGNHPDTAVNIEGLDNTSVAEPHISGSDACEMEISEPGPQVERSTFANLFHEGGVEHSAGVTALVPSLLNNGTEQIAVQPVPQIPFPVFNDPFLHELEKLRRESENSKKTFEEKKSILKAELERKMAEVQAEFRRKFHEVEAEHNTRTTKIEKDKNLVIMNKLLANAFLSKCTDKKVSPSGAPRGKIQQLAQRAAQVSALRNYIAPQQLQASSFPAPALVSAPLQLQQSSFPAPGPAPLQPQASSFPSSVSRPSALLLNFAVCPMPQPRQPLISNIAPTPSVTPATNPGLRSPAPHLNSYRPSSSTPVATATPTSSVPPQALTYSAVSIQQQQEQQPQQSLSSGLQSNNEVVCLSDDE

Listed as a hit, yes:
Lysine-specific demethylase JMJ14, Q8GUI6
Protein MICRORCHIDIA 6, Q56Y74
ASI1-immunoprecipitated protein 3, Q8RXT5
Chromatin remodeling ATPase BRAHMA, Q6EVK6
Protein MICRORCHIDIA 1, Q84WV6
Probable inactive lysine-specific demethylase JMJ19, Q8L7T6
E4 SUMO-protein ligase PIAL2, F4JYG0
DNA-directed RNA polymerase V subunit 1, Q5D869
E4 SUMO-protein ligase PIAL1, A0A0A7EPL0
PHD finger-containing protein 1, B3H578
Structural maintenance of chromosomes flexible hinge domain-containing protein GMI1, F4KFS5
Protein RNA-directed DNA methylation 3, F4JW79
DNA-directed RNA polymerases IV and V subunit 2, Q9LK40
Chromatin structure-remodeling complex protein SYD, F4IHS2
Protein DEFECTIVE IN MERISTEM SILENCING 3, Q94A79
